Laboratory results reported in PubChem BioAssay (NCI).
Several values for one entry are separate records, joined by “and”; a condition that tells them apart may be missing. Equal values may be shown once. Compounds without any hit were thinned out: in the full panel of roughly 83,000, 20% have a hit.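 Plates (96-well) were seeded with cells, treated with compound at one concentration, and incubated for 48 hours before percent growth was determined.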 Activity calls are given as the source filed them. How the source made its calls: active means growth percent below 10; inactive means the rest.

Tests used:
Assay in all cases: NCI-60 one-dose screen, 48 h (100 = growth as untreated, 0 = no growth, -100 = all killed)
[1] = test system: DU-145 prostate
[2] = test system: K-562 leukemia
[3] = test system: MALME-3M melanoma
[4] = test system: MDA-MB-231 breast
[5] = test system: RXF 393 renal
[6] = test system: SF-268 CNS
[7] = test system: SF-295 CNS
[8] = test system: SF-539 CNS
[9] = test system: UACC-257 melanoma
[10] = test system: M14 melanoma
[11] = test system: HCT-15 colon
[12] = test system: HT29 colon
[13] = test system: SNB-19 CNS
[14] = test system: U251 CNS
[15] = test system: PC-3 prostate
[16] = test system: SK-MEL-5 melanoma
[17] = test system: UACC-62 melanoma
[18] = test system: LOX IMVI melanoma
[19] = test system: SK-MEL-28 melanoma
[20] = test system: SNB-75 CNS; details: 10 µM unless noted

In the case of `COc1ccc(Cl)cc1C(=O)NCCc1ccc(S(=O)(=O)NC(=O)NC2CCCCC2)cc1`, the growth ([1]; 10 µM) is reported as 124% (inactive) and 120% (inactive), the growth ([1]; 100 µM) is reported as 79.8% (inactive) and the growth ([2]; 10 µM) is reported as 102% (inactive). For the same compound, the growth ([2]; 100 µM) was 66.6% (inactive), the growth ([3]; 10 µM) was 126% (inactive) and 96.5% (inactive) and the growth ([3]; 100 µM) was 71.9% (inactive). For the same compound, the growth ([4]; 10 µM) was 96.7% (inactive) and 105% (inactive), the growth ([4]; 100 µM) was 61.9% (inactive) and the growth ([5]; 10 µM) was 110% (inactive) and 104% (inactive). The growth ([5]; 100 µM) was 51.6% (inactive), the growth ([6]; 10 µM) was 113% (inactive) and 105% (inactive) and the growth ([6]; 100 µM) was 74.3% (inactive). The growth ([7]; 10 µM) was 90.2% (inactive) and 105% (inactive), the growth ([7]; 100 µM) was 74% (inactive) and the growth ([8]; 10 µM) was 113% (inactive) and 102% (inactive). The growth ([8]; 100 µM) was 68.8% (inactive), the growth ([9]; 10 µM) was 106% (inactive) and the growth ([9]; 100 µM) was 85.9% (inactive). For the same compound, the growth ([10]; 10 µM) was 113% (inactive) and 104% (inactive), the growth ([10]; 100 µM) was 67.9% (inactive) and the growth ([11]; 10 µM) was 109% (inactive) and 108% (inactive). For the same compound, the growth ([11]; 100 µM) was 42.6% (inactive), the growth ([12]; 10 µM) was 127% (inactive) and 131% (inactive) and the growth ([12]; 100 µM) was 77% (inactive). For the same compound, the growth ([13]; 10 µM) was 104% (inactive) and 97.9% (inactive), the growth ([13]; 100 µM) was 68.5% (inactive) and the growth ([14]; 10 µM) was 94.3% (inactive) and 98.7% (inactive). The growth ([14]; 100 µM) was 60.3% (inactive), the growth ([15]; 10 µM) was 93.2% (inactive) and 110% (inactive) and the growth ([15]; 100 µM) was 52.8% (inactive). For the same compound, the growth ([16]; 10 µM) was 101% (inactive) and 96.2% (inactive), the growth ([16]; 100 µM) was 45.5% (inactive) and the growth ([17]; 10 µM) was 83.8% (inactive) and 92.1% (inactive). For the same compound, the growth ([17]; 100 µM) was 51.2% (inactive), the growth ([18]; 10 µM) was 102% (inactive) and 95.9% (inactive) and the growth ([18]; 100 µM) was 64.7% (inactive). The growth ([19]; 10 µM) was 132% (inactive) and 118% (inactive) and the growth ([19]; 100 µM) was 57.5% (inactive).
In the case of `CCN(CC)C(=S)SSC(=S)N(CC)CC`, the growth ([1]; 10 µM unless noted) is reported as 83.4% (inactive) and 109% (inactive), the growth ([2]; 10 µM unless noted) is reported as 54.6% (inactive) and 80.5% (inactive) and the growth ([3]; 10 µM unless noted) is reported as 61.2% (inactive) and 113% (inactive). The growth ([4]; 10 µM unless noted) was 81.6% (inactive) and 102% (inactive), the growth ([5]; 10 µM unless noted) was 105% (inactive) and 131% (inactive) and the growth ([6]; 10 µM unless noted) was 88.1% (inactive) and 95.7% (inactive). The growth ([7]; 10 µM unless noted) was 78.5% (inactive) and 103% (inactive), the growth ([8]; 10 µM unless noted) was 91.5% (inactive) and 92.8% (inactive) and the growth ([9]; 10 µM unless noted) was 69.7% (inactive) and 69.5% (inactive). The growth ([10]; 10 µM unless noted) was 66.8% (inactive) and 92.4% (inactive), the growth ([11]; 10 µM unless noted) was 81.4% (inactive) and 109% (inactive) and the growth ([12]; 10 µM unless noted) was 68.5% (inactive) and 94.4% (inactive). The growth [20] was 72.6% (inactive) and 93.2% (inactive), the growth ([13]; 10 µM unless noted) was 85.4% (inactive) and 97% (inactive) and the growth ([14]; 10 µM unless noted) was 58.5% (inactive) and 100% (inactive). For the same compound, the growth ([15]; 10 µM unless noted) was 68.5% (inactive) and 108% (inactive), the growth ([16]; 10 µM unless noted) was 40.2% (inactive) and 110% (inactive) and the growth ([17]; 10 µM unless noted) was 69.6% (inactive) and 105% (inactive). For the same compound, the growth ([18]; 10 µM unless noted) was 53% (inactive) and 98.4% (inactive) and the growth ([19]; 10 µM unless noted) was 61.5% (inactive) and 106% (inactive).
`COc1ccc(CCN(C)CCCC(C#N)(c2ccc(OC)c(OC)c2)C(C)C)cc1OC` (stereo not drawn) was tested, and the growth ([1]; 10 µM unless noted) was 103% (inactive) and 96.6% (inactive), the growth ([2]; 10 µM unless noted) was 72.5% (inactive) and 95.2% (inactive) and the growth ([3]; 10 µM unless noted) was 93.8% (inactive) and 102% (inactive) and 89.6% (inactive). For the same compound, the growth ([4]; 10 µM unless noted) was 85.2% (inactive) and 95.4% (inactive) and 99.3% (inactive), the growth ([5]; 10 µM unless noted) was 103% (inactive) and 96.2% (inactive) and 96.3% (inactive) and the growth ([6]; 10 µM unless noted) was 97.4% (inactive) and 103% (inactive) and 96.2% (inactive). The growth ([7]; 10 µM unless noted) was 74.7% (inactive) and 67.2% (inactive) and 100% (inactive), the growth ([8]; 10 µM unless noted) was 107% (inactive) and 87.8% (inactive) and 110% (inactive) and the growth ([9]; 10 µM unless noted) was 91.8% (inactive) and 96.1% (inactive) and 89.5% (inactive). For the same compound, the growth ([10]; 10 µM unless noted) was 102% (inactive) and 86.1% (inactive) and 94.2% (inactive), the growth ([11]; 10 µM unless noted) was 94% (inactive) and 86.4% (inactive) and 101% (inactive) and the growth ([12]; 10 µM unless noted) was 79.2% (inactive) and 74.7% (inactive) and 93.8% (inactive). For the same compound, the growth [20] was 65% (inactive) and -24.5% (active) and 86.8% (inactive), the growth ([13]; 10 µM unless noted) was 107% (inactive) and 101% (inactive) and 105% (inactive) and the growth ([14]; 10 µM unless noted) was 90.4% (inactive) and 95.2% (inactive) and 99.9% (inactive). The growth ([15]; 10 µM unless noted) was 76.3% (inactive) and 68.4% (inactive) and 95.5% (inactive), the growth ([16]; 10 µM unless noted) was 94% (inactive) and 99.8% (inactive) and 101% (inactive) and the growth ([17]; 10 µM unless noted) was 106% (inactive) and 97% (inactive) and 101% (inactive). For the same compound, the growth ([18]; 10 µM unless noted) was 92.3% (inactive) and 95.4% (inactive) and 92.7% (inactive) and the growth ([19]; 10 µM unless noted) was 106% (inactive) and 99.7% (inactive).
